# Measured values from PubChem BioAssay AID463173 (ICCB-Longwood Screening Facility, Harvard Medical School, 2010).
# In all, about 52,000 compounds went through this assay and about 4,300 (8.3%) were called active. Rule as the data show it: active = survival mostly below about 52% (no sharp cut-off); inactive = mostly above about 56%. This excerpt belongs to a sample that is enriched for actives.
# Tested on: DeltatarO mutant
# Test: growth inhibition of S. aureus wild type versus tarO mutant, primary screen, teichoic acid synthesis inhibitors, RN4220, OD600 (AID 463173)
# Details: OD600, 18 h, active compounds read low, screened at 18.75 µg/mL (by protocol)
row,Compound,survival
1,CCOC(=O)c1ccccc1NC(=O)N1CC(C)Oc2ccc(C)cc21 (stereo not given),50% (inactive)
2,CC(C)=CCC(C)(C)CNc1ccc(C)cc1,66% (inactive)
3,CCCCCNS(=O)(=O)c1ccc(N2CCCCS2(=O)=O)cc1,77% (inactive)
4,Cc1nc2c(-c3ccc(F)cc3)c(C)nn2c(C)c1CCC(=O)NCc1ccc(F)cc1,78% (inactive)
5,CCc1ccccc1NC(=O)c1cnc(N2CCCCC2)c2ccccc12,96% (inactive)
6,O=C(CSc1nc2ccccc2nc1Cc1ccccc1)Nc1ccc2c(c1)OCO2,75% (inactive)
7,N#Cc1ccc(-c2cccs2)nc1SCc1ccc(Cl)cc1Cl,74% (inactive)
8,CCOC(=O)c1cc(-c2ccccc2)n(CC(=O)NC(C)c2ccccc2)c1C (stereo not given),91% (inactive)
9,Clc1ccc(-c2nc3ncccn3c2Nc2ccc3c(c2)OCCO3)cc1,89% (inactive)
10,Nc1n[nH]c(N)c1N=Nc1ccc(Cl)cc1,64% (inactive)
11,Cc1cccc(OCc2ccc(-c3nc(C#N)c(NCc4cccnc4)o3)o2)c1,79% (inactive)
12,CCN1CCSc2ccc(C(=O)NCc3ccc(F)cc3)cc21,97% (inactive)
13,Cc1ccc(Sc2c(C)nn(C(C)(C)C)c2OC(=O)C(C)(C)C)cc1,-10% (active)
14,Cc1ccc(C)c(N2CCN(C(=O)c3cc4cc5ccc(C)cc5nc4s3)CC2)c1,95% (inactive)
15,CCc1ccc(NCc2cc3ccc(OC)cc3n(CC(=O)Nc3c(C)cc(C)cc3C)c2=O)cc1,76% (inactive)
16,COc1ccc(CC(=O)NCc2nc3cccnc3n2Cc2ccccc2)cc1,80% (inactive)
17,Cc1cc(N2CCN(c3ccc(F)cc3)CC2)n2nc(-c3ccc(Cl)cc3)nc2n1,49% (inactive)
18,Cc1ccc(NC(=O)Cc2ccc(-n3c(C)nc4cccnc43)cc2)c(Cl)c1,107% (inactive)
19,N#Cc1ccc(CSc2nnc(-c3ccc(Br)cc3)o2)cc1,87% (inactive)
20,CCOc1ccc(Nc2nc3cc(Cl)c(Cl)cc3nc2-n2nc(C)cc2C)cc1,87% (inactive)
21,COc1ccc(NCc2cccn2-c2nnc(N3CCOCC3)s2)c(OC)c1,78% (inactive)
22,COc1ccc2cc(-c3nc(Cl)c4c5c(sc4n3)CC(C)CC5)c(=O)oc2c1 (stereo not given),77% (active)
23,COc1ccccc1C(=O)Nc1cc2c(cc1N1CCCC1)n(C)c(=O)c(=O)n2C,89% (inactive)
24,COc1ccccc1NC(=O)COC(=O)CC(C)(C)CC1=NS(=O)(=O)c2ccccc2N1,-1% (active)

row,Compound,survival
1,O=C(CCNS(=O)(=O)c1cccc2nonc12)Nc1ccc(F)cc1,45% (active)
2,CC(=O)Nc1ccc(S(=O)(=O)Nc2ccc(-c3cn4c(C)csc4n3)cc2)cc1,89% (inactive)
3,CC(C)(C)OC(=O)N1CCC(c2c(C(=O)NCCN3CCOCC3)cnn2-c2ccc(F)cc2F)CC1,-1% (active)
4,COc1ccccc1Cn1c(C2CC(=O)N(c3ccccc3OC)C2)nc2ccccc21 (stereo not given),49% (inactive)
5,Cc1c(C=Nc2ccc(Cl)cc2)c(O)n(C)c(=O)c1C#N,74% (inactive)
6,COc1ccccc1C(=O)NC1(C(F)(F)F)NC(=O)N(CCc2ccccc2)C1=O (stereo not given),73% (inactive)
7,CCOc1ccc(OCC)c(NC(=O)c2cnc(SC)nc2-c2ccccc2)c1,32% (active)
8,Cc1ccc(CNC(=O)C2CCCN(Cc3nc(-c4cccc(C)c4)oc3C)C2)cc1 (stereo not given),41% (inactive)
9,COC(=O)c1ccc(OC)c(CN2CCCN(Cc3ccc(C)cc3)S2(=O)=O)c1,20% (active)
10,O=C(Nc1nc2n(n1)C(c1ccccc1)C=C(c1ccccc1)N2)c1ccccc1 (stereo not given),109% (inactive)
11,Cn1c(=O)oc2cc(S(=O)(=O)N3CCC(C(=O)NCc4ccccc4Cl)CC3)ccc21,125% (inactive)
12,Nc1nnc2c(Nc3ccccc3)nc3nonc3n12,86% (inactive)
13,Cc1ccc(-c2nnc(Nc3ccccc3)c3ccccc23)cc1S(=O)(=O)N1CCN(C)CC1,86% (inactive)
14,CC(OC(=O)CN1C(=O)COc2ccccc21)C(=O)NCc1cccs1 (stereo not given),100% (inactive)
15,O=S(=O)(Nc1ccc(-c2nc3ccccc3o2)cc1)c1ccccc1,24% (active)
16,Cc1cccc(C(=O)n2nc(-c3ccco3)nc2NCc2ccccc2)c1,63% (inactive)
17,Cc1ccccc1Cn1nnc2c(=O)[nH]c(C3CCN(C(=O)c4ccccc4Cl)CC3)nc21,17% (active)
18,Cc1cc(C)cc(NC(=O)CSc2nc3ncccc3[nH]2)c1,76% (inactive)
19,CCOCCCNC(=O)C(c1ccc(OC)cc1)N(Cc1cccs1)C(=O)c1ccc(NC(C)=O)cc1 (stereo not given),53% (inactive)
20,Cc1ccc(N2CC(NC(=O)C3CC3)CC2=O)cc1C (stereo not given),94% (inactive)
21,Cc1ccc(NC(=O)c2nc(S(C)(=O)=O)ncc2N(Cc2ccccc2)Cc2ccco2)c(C)c1,53% (inactive)
22,CCOC(=O)c1c(Oc2ccc(C(C)=O)cc2)nnc(-c2ccccc2)c1-c1ccccc1,67% (inactive)
23,Cc1ccc(Sc2c(C(=O)NCc3cccc(F)c3)[nH]c3ccccc23)cc1,72% (inactive)
24,Cc1ccc2nc(-c3ccc(O)cc3)c(Nc3ccc(Cl)cc3)n2c1,59% (inactive)

row,Compound,survival
1,O=S1(=O)C=C(Sc2nc3ccccc3s2)c2ccccc21,4% (active)
2,CCN1C(=O)C2(C(C#N)=C(N)SC(N)=C2C#N)c2ccccc21,2% (active)
3,CC1CCCCN1C(=O)Cn1nnc2c(cnn2-c2ccccc2)c1=O (stereo not given),79% (inactive)
4,CCn1cc(C(=O)NCc2ccccc2)c(=O)c2cc(S(=O)(=O)N3CCc4ccccc4C3)ccc21,73% (inactive)
5,O=C(NCc1ccc(F)cc1)c1ccc2oc(=O)n(Cc3ccccc3)c2c1,-2% (active)
6,COC(=O)CSc1ncc2c(n1)-c1ccccc1N(Cc1ccccc1C)S2(=O)=O,99% (inactive)
7,COc1cc(OC)cc(C(=O)Nc2ccc(-c3nc4ccccc4s3)cc2C)c1,72% (inactive)
8,CCc1ccc(-c2nc(CN3CCCC(C(=O)NCc4ccc(C)cc4)C3)c(C)o2)cc1 (stereo not given),73% (inactive)
9,C[N+](C)(C)CC(O)COc1ccccc1 (stereo not given),82% (inactive)
10,Cc1ccc(Cl)cc1NC(=O)c1cc(-c2ccc3c(c2)OCCO3)on1,34% (active)
11,CC(=O)Nc1ccc(NC(=O)c2oc3c(c2C)-c2nn(Cc4ccccc4Cl)cc2CC3)cc1,61% (inactive)
12,CCOC(=O)c1c(C)[nH]c(C)c1S(=O)(=O)N1CCCC(C(=O)NCc2cccc(OC)c2)C1 (stereo not given),78% (inactive)
13,Cc1cccc(NC(=O)Cn2c(C(F)(F)F)nc3ccccc32)c1C,31% (active)
14,COc1ccc(C2Nc3ccccc3-n3c(-c4ccccc4)c4c(=O)n(C)c(=O)n(C)c4c32)cc1 (stereo not given),79% (inactive)
15,CCCCNC(=O)C1CCC(Cn2c(=O)c3sccc3n(Cc3ccccc3)c2=O)CC1 (stereo not given),71% (inactive)
16,Cc1ccc(NC(=O)c2oc3ccc(S(=O)(=O)N4CCCCCC4)cc3c2C)cc1Cl,86% (inactive)
17,CCOc1ccc(NC(=O)C(=O)NCCc2csc(-c3ccc(C(F)(F)F)cc3)n2)cc1,94% (inactive)
18,Cc1oc(-c2ccc(Cl)cc2)nc1CS(=O)CC(=O)NCc1ccc(Cl)cc1 (stereo not given),63% (inactive)
19,Cc1ccc2oc(C(=O)Nc3sc4c(c3C(=O)NCC3CCCO3)CCC4)cc(=O)c2c1 (stereo not given),79% (inactive)
20,COc1ccc(OC)c(NC(=O)CSc2ccc(-c3sc(C)nc3C)nn2)c1,83% (inactive)
21,Cc1ccccc1Nc1sc(C(=O)c2ccc(F)cc2)c(N)c1C(=O)NCCc1ccccc1,81% (inactive)
22,CC(C)c1nn2c(=O)cc(COC(=O)CNC(=O)c3ccccc3Cl)nc2s1,125% (inactive)
23,Cc1ccc(-c2cn3c(n2)sc2cc(C(=O)NCCCc4ccccc4)ccc23)c(C)c1,48% (inactive)
24,N#Cc1ccccc1CSc1nnc(-c2ccc(Br)cc2)o1,92% (inactive)

row,Compound,survival
1,COC(=O)CSc1nnc2n(-c3ccccc3)c(=O)c3c4c(sc3n12)COC(C(C)C)C4 (stereo not given),123% (inactive)
2,COc1ccc2nc(SC)nc(C)c2c1,67% (inactive)
3,COc1ccc(NC(=O)c2cc(-c3ccccc3O)no2)cc1,69% (inactive)
4,O=C(CSc1ncc(-c2ccccc2)[nH]1)Nc1ccccc1,64% (inactive)
5,COc1ccc(N2CCN(Cc3nc(-c4ccc(C)cc4)no3)CC2)cc1,48% (inactive)
6,CN(c1ccc(O)cc1)c1nc(-c2cccs2)cs1,1% (active)
7,Cc1cccc(NC(=O)Cn2c(=O)sc3ccccc32)c1,109% (inactive)
8,O=C(c1cccnc1)N1CCN(CCN2C(=O)C3C4C=CC(C4)C3C2=O)CC1 (stereo not given),89% (inactive)
9,Cn1c(=O)oc2cc(S(=O)(=O)NC(Cc3ccccc3)C(=O)Nc3ccc(F)c(Cl)c3)ccc21 (stereo not given),83% (inactive)
10,COc1ccc(C2C(C(=O)Nc3ccccc3)=C(C)Nc3nc(-c4ccccc4)nn32)cc1OC (stereo not given),85% (inactive)
11,COc1cc(NC(=O)Cn2c(=O)n(Cc3ccco3)c(=O)c3oc4ccccc4c32)cc(OC)c1,38% (active)
12,COc1ccc(CC(=O)NCC(c2ccc(Cl)cc2)N2CCOCC2)cc1 (stereo not given),71% (inactive)
13,COc1ccc(-c2cc3nc(-c4ccc(C)cc4)cc(C(F)(F)F)n3n2)cc1,135% (inactive)
14,CCOc1cc(C(=O)Nc2ccc3oc(-c4ccc(CC)cc4)nc3c2)cc(OCC)c1OCC,41% (active)
15,Cc1nn(-c2ccccc2)c(=O)c2ccccc12,92% (inactive)
16,CC(Sc1nnc(-c2ccccc2Br)o1)C(=O)Nc1cccc(Cl)c1 (stereo not given),34% (active)
17,O=C(Nc1ccc(Cl)c(C(F)(F)F)c1)C(Cc1ccccc1)NS(=O)(=O)c1ccc(Br)s1 (stereo not given),82% (inactive)
18,NS(=O)(=O)c1ccc(CCNC(=O)C2CCN(c3ncnc4c3nc3n4CCCCC3)CC2)cc1,83% (inactive)
19,CCn1c(C(=O)Nc2cc(C)cc(C)c2)cc2sc(Cl)cc21,109% (inactive)
20,O=C(Nc1ccccc1C(=O)OCc1cc(=O)n2c3c(sc2n1)CCCC3)c1ccccc1,107% (inactive)
21,O=C(CSc1nc2c([nH]c3ccccc32)c(=O)n1-c1ccc(F)cc1)Nc1ccc2c(c1)OCO2,58% (inactive)
22,CC(=O)c1ccc(NC(=O)Cn2cnc3nc4c(cc3c2=O)CC(C)CC4)cc1 (stereo not given),60% (inactive)
23,COc1ccc(CNC(=O)c2cc3c(=O)[nH]c4ccc(C)cc4c3s2)c(OC)c1,44% (active)
